# According to PubChem BioAssay AID1347076 (National Center for Advancing Translational Sciences (NCATS), 2019):
# About 13,000 (3.2%) of roughly 400,000 compounds were called active. Roughly 18% stayed inconclusive and do not appear here. The sample as a whole holds a higher share of actives than the screen did. Unmarked numbers belong to inactive results. The call rests on the fitted dose curve; in most records, active means well fitted cell-killing curve with a large enough effect; inconclusive means small, poorly fitted or top-dose-only effect, or effect the other way; inactive means flat fitted curve, though single readings scatter.
# Experiment: qHTS assay for MDR1-selective chemotherapeutics: Primary screen using the drug-selected MDR subline cells KB-V1; further: nearly all actives have a fitted effect of over 60% in size
# Settings: KB-V1 MDR cells viability, CellTiter-Glo, 72 h; series mostly up to 46.1 µM; activity change, negative = cytotoxicity: at the top concentration
# Method in brief: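 qHTS viability screen in drug-selected KB-V1 MDR cells: 72 h compound treatment at 37 degrees C, ATP luminescence end point.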
# On the % scale 0 is the no-effect control and ±100 the full control effect; potency means the concentration at half of the fitted maximal effect.
Structure (SMILES),"activity change, negative = cytotoxicity [%]",Potency
O=S(=O)(NCCc1csc(-c2ccccc2)n1)c1cccnc1,-8.15,
CCN1CCN(CCNC(=O)c2ccc3c(c2)NC(=O)/C(=C\c2cccc(Cl)c2)S3)CC1,16.5,
O=c1oc2c(CN3CCCCC3)c(O)ccc2c2c1CCCCC2,,5.8 µM (active)
CCOCCn1ccc2c(OCC(=O)NCc3ccc(C)cc3)cccc2c1=O,-4.93,
CC1(C(=O)NS(=O)(=O)c2cccc(F)c2)CCN1C(=O)Cc1cc(F)ccc1F (stereo unspecified),-1.01,
S=C(NCC1COc2ccccc2O1)Nc1ccc(Br)cc1 (stereo unspecified),,23.1 µM (active)
CCC(C(=O)NC(C)(C)C)n1c(-c2ccccc2)nc2ccccc21 (stereo unspecified),-16.9,
CC1(C)NC(=O)N(CC(=O)Nc2ccc(-c3ccccc3)cc2)C1=O,6.88,
CC(=O)Nc1cccc(Nc2ccc(C#N)cc2)c1,2.59,
CCc1nc2c(OCCOc3ccc(F)cc3)cccn2c1N(C)C(=O)c1ccccc1F,-15.3,
O=C(c1ncn2c1c(=O)[nH]c1ccccc12)N1CCc2ccccc2C1,2.78,
O=C(Cn1c(-c2ccc(Cl)cc2)noc1=O)N1CCN(c2ccccc2F)CC1,,9.2 µM (active)
Cc1ccn(CC(=O)NC2CCCN(Cc3ccccc3F)C2)n1 (stereo unspecified),-2.26,
Cc1ccc(S(=O)(=O)N2CCN(S(=O)(=O)N3CCOCC3)CC2)cc1,6.91,
Cc1sc2ccccc2c1CNC[C@H]1O[C@@H](n2ccc(=O)[nH]c2=O)[C@H](O)[C@@H]1O,5.69,
SCc1nc2ccc(Cl)cc2[nH]1,-8.15,
COc1cc(CN2CCC(C(N)=O)CC2)ccc1OCc1ccccc1,4.51,
CCOc1ccc(CNC(=O)c2ccc3c(c2)nnn3C2CCCC2)cc1,5.56,
OC(c1ccc(Cl)cc1)c1ncc(-c2ccc(Cl)cc2)[nH]1 (stereo unspecified),1.01,
CSc1nc2ccc(S(=O)(=O)N3CCc4ccccc43)cc2s1,,3.66 µM (active)
COc1ccc(OC)c(CNC(=O)C2CCCN(c3nc4ccccc4o3)C2)c1 (stereo unspecified),-14.5,
COc1ccccc1/C=C/C(=O)NC1CC2CCC1C2 (stereo unspecified),-12.1,

Structure (SMILES),"activity change, negative = cytotoxicity [%]",Potency
Cc1ccc(C(=O)OCC(=O)NC2CCCCCCC2)cc1C,17.9,
COc1ccc(CN2C(=O)C(CC(=O)NC3CCCCC3)CC(C(=O)N3CCOCC3)=C2C)cc1 (stereo unspecified),-2.91,
CN(CC(=O)NNC(=O)CNC(=O)c1ccccc1Cl)S(=O)(=O)c1ccc(Cl)cc1,0,
CC(=NCc1ccco1)C1=C(O)c2ccccc2C1=O,-27.6,
COc1ccc(-c2cc(C(=O)N3CCN(c4ccc(F)cc4)CC3)no2)cc1,,18.4 µM (active)
CC(C)c1cccc(C(C)C)c1Nc1cn[nH]c1,13.2,
COc1ccc(-c2nc(CCNC(=O)c3ccc(Br)o3)cs2)cc1,0,
CCCN(CCC)C(=O)Cn1c(=O)n(-c2ccc(Cl)cc2)c(=O)c2c3c(sc21)CCCCC3,7.14,
COc1c(C)cc(C(O)c2ncc(-c3cccc(C(F)(F)F)c3)[nH]2)cc1C (stereo unspecified),-11,
CCOC(=O)c1cnc(SCC(=O)Nc2ccccc2C(=O)OC)nc1N,,2.59 µM (active)
O=S(=O)(c1cccs1)N1CCN(Cc2ccccc2)CC1,,16.4 µM (active)
COc1ccc(CCNC(=O)C2CCCN(Cc3nc(-c4cccc(Cl)c4)oc3C)C2)cc1OC (stereo unspecified),,5.8 µM (active)
COc1ccc(C(C)(O)c2nc(-c3ccc(C)c(C)c3)cs2)cc1 (stereo unspecified),8.75,
COc1ccc(C(CNC(=O)CSc2ccccc2)N2CCOCC2)cc1 (stereo unspecified),-1.79,
CC(C)(O)C1=C[N+](=O)CC=C1,-2.53,
O=C(C[n+]1ccncc1)c1ccc2c(c1)CCCC2,4.87,
Nc1nc(NCCCN2CCOCC2)nc(Nc2ccccc2)c1[N+](=O)[O-],,23.1 µM (active)
CCOC(=O)C1(C)CCCN(C(=O)c2cccc(Cl)c2)C1 (stereo unspecified),-11.5,
CN(C)c1nc(N)nc(CSc2ccccn2)n1,-15,
COc1cccc(NC(=O)CSC2=Nc3ccccc3C3=NC(CC(=O)NC4CCCCC4)C(=O)N23)c1 (stereo unspecified),2.59,
Cn1c(=O)c2c(SCC(=O)NCC3CCCO3)nc(-c3ccccc3F)nc2n(C)c1=O (stereo unspecified),28.3,
CN(Cc1cnccn1)C(=O)c1cc(COc2cccc(C(F)(F)F)c2)on1,-13.2,

Structure (SMILES),"activity change, negative = cytotoxicity [%]",Potency
CCOc1ccc(S(=O)(=O)N2CCCC(C(=O)N3CCC(C(N)=O)CC3)C2)cc1Cl (stereo unspecified),-2.55,
Cc1ccc2sc(N(Cc3cccnc3)C(=O)C3COc4ccccc4O3)nc2c1C (stereo unspecified),-11.2,
COc1ccc(C(=O)NCC[N+](C)(C)C)cc1,4.17,
COc1cc2ccccc2cc1C(=O)Nc1ccc(NC(=O)c2cccs2)cc1,-0.19,
O=S(=O)(/N=C(/Nc1ccccn1)c1ccccc1)c1ccc(Cl)cc1,,14.6 µM (active)
Cc1ccc2nc(N3CCN(C(=O)c4ccco4)CC3)sc2c1,-4.81,
O=S(=O)(NCc1ccco1)c1cnc(Cl)c(Cl)c1,27.2,
COCCNc1ncnc2c1ncn2[C@H]1CN(CCN2CCOCC2)C[C@@H](CO)O1,3.73,
S=C(NCC1CCCO1)N1CCN(c2ccc(Cl)c(Cl)c2)CC1 (stereo unspecified),,7.31 µM (active)
COc1ccc(Cl)cc1NC(=O)COC(=O)C(CC(C)C)N1C(=O)C2CC=CCC2C1=O (stereo unspecified),,10.3 µM (active)
Cc1cc(Nc2ccc(C(=O)N3CCCCC3)cc2)c2cccc(C)c2n1,-12.8,
CCC(c1nnnn1C1CCCC1)N(Cc1cccs1)Cc1cc2cccc(C)c2[nH]c1=O (stereo unspecified),,23.1 µM (active)
CCn1c2c(c(=O)n3ncc(C(=O)N4CCN(c5ccccc5)CC4)c13)CN(Cc1ccc(OC)cc1)CC2,-27.7,
c1ccc2c(CSCc3nc4ccccc4[nH]3)cccc2c1,,20.6 µM (active)
O=C1CC2(CCN(C(=O)COc3ccc(F)cc3)CC2)Oc2ccccc21,-11.3,
O=C(NC1CCCC1)C1CCN(C(=O)Nc2cccc(Cl)c2)CC1,2.05,
CCCCCNC(=O)C1C(=O)Nc2ccccc2C(=O)N1C(C)(C)C (stereo unspecified),-14.7,
O=C(Nc1ccccc1F)c1ccc(Cn2cc(Br)cn2)cc1,0.173,
COc1ccc2[nH]c(C(=O)N3CCN(C)CC3)c(C)c2c1,13.6,
OC[C@@H]1CN(Cc2ccc3c(c2)OCO3)C[C@H](n2cnc3c(NCc4ccco4)ncnc32)O1,0.266,
CCn1c(SCC(=O)NCc2ccco2)nnc1-c1ccc(N)cc1,0,
O=C(Nc1cccc(-c2nnc(-c3ccccc3)o2)c1)C1CCCO1 (stereo unspecified),-7.48,
